Compounds with a hit are over-represented: about 10% of the library has one in this group of screens.
PNC inhibitor: High Content Assay for Compounds that inhibit the Assembly of the Perinucleolar Compartment; activity change (PNC), negative = inhibition, % at 10 µM; 3.1% of 140,000 active; PC3M PTB-GFP, PNC prevalence imaging, 16 h; hits give low values;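 active means readout at or below -70, meaning at least 70% loss of cells showing the perinucleolar compartment, a nuclear body marking cancer cells; inconclusive means readout between -30 and a set limit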;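 further: plate controls were DMSO wells for no effect and camptothecin positive control wells for full effect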
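PC3M cells stably expressing PTB-GFP, 750–1000 cells/well, treated 16 h at 37 °C with compound (23 nl of library stock), in duplicate. After paraformaldehyde fixation and Hoechst stain, imaged at 20x; PNC prevalence scored by image analysis.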
HPGD block: qHTS Assay for Inhibitors of HPGD (15-Hydroxyprostaglandin Dehydrogenase). AID 894, 2007. purified HPGD, NADH fluorescence kinetic, PGE2 substrate. 4.3% of 150,000 active. Potency, µM, without a hit: at the top dose activity change, negative = inhibition, most hits filed as inhibitors; further: potency means the concentration at half of the fitted maximal effect
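20 nM HPGD preincubated 15 min at room temperature with compound in 50 mM Tris-HCl pH 8, 0.01% Tween 20. Started with 1 mM NAD+ and 30 uM prostaglandin E2; NADH fluorescence (360/450 nm) read 5 times over 30-s intervals, last minus first.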
LMNA splice mod: qHTS Assay for Modulators of Lamin A Splicing; HeLa LMNA splicing GFP/RFP minigene ratio, 48 h; Potency, µM (series often up to 46.1 µM), inactives show top-dose ratio change, negative = inhibition, usual class: inhibitors; 0.01% of 200,000 active; AID 1487, 2009; active means well fitted inhibition curve with a large enough effect in the signal ratio, with a control signal flat, not every such curve was filed as active; inconclusive means small, poorly fitted or top-dose-only effect, or effect the other way, or a change in a side signal; the % refers to the signal ratio; further: potency means the concentration at half of the fitted maximal effect
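Read-out is the ratio of GFP to DsRed2 object intensity, acquired by 488 nm laser-scanning cytometry on HeLa lamin A-EGFP minigene reporter cells. Compound incubation 48 hrs at 37 °C in Opti-MEM with 2% FBS; DMSO 0.5% final.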
ALDH1A1 inh: qHTS Assay for Inhibitors of Aldehyde Dehydrogenase 1 (ALDH1A1) | Aldehyde dehydrogenase 1A1 (Homo sapiens), P00352 | Purified ALDH1A1, NADH fluorescence, propionaldehyde substrate | Potency, µM (series often up to 75.3 µM), inactives show at the highest dose activity, negative = inhibition, hits mostly inhibitors | 7.3% of 220,000 active | AID 1030, 2008;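 further: potency means the concentration at half of the fitted maximal effect; plate controls were no enzyme wells and a reference inhibitor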
Target sequence (P00352 whole entry, looked up): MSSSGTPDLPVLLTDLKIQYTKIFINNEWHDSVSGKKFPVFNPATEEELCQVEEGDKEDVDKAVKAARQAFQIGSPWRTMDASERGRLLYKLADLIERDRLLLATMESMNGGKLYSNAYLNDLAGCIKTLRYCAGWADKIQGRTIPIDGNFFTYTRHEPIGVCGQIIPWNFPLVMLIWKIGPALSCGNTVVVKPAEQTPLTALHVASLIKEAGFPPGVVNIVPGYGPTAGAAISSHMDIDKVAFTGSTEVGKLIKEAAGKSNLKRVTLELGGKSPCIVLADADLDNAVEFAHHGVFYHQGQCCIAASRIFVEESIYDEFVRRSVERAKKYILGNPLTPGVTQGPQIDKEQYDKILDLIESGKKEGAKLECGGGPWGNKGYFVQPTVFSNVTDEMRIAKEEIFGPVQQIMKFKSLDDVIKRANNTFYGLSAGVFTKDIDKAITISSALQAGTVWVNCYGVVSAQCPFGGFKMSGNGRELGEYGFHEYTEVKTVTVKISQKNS
12-hLO inh: qHTS Assay for Inhibitors of 12-hLO (12-human lipoxygenase). purified 12-hLO, xylenol orange hydroperoxide absorbance. Potency, µM (titrated, usually from 57.1 µM), for inactives: at the top dose activity change, negative = inhibition, hits mostly inhibitors. Polyunsaturated fatty acid lipoxygenase ALOX12 (Homo sapiens), P18054. 0.12% of 150,000 active; active means well fitted inhibition curve with a large enough effect; inconclusive means small, poorly fitted or top-dose-only effect; further: potency means the concentration at half of the fitted maximal effect; nearly all actives have a fitted effect of over 55% in size
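150 nM 12hLO, 25 mM Hepes pH 7.0 + 0.01% Triton X-100; cpd preinc 15 min RT; 40 uM arachidonic acid, 30 min RT; Fe-XO 30 min; A573/A405 ratio as read-out.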
* hit, by the source's call; ? = inconclusive; nt = no result given; [ ] = another dose, or the depositor's remark. Unless noted, the call rests on the fitted dose curve; in most records, active means well fitted inhibition curve with a large enough effect (not every such curve was filed as active); inconclusive means small, poorly fitted or top-dose-only effect, or another doubt; inactive means no such curve, though single readings can be large or run the other way. Unless noted, on the % scale 0 is the no-effect control and ±100 the full control effect.

SMILES	PNC inhibitor	HPGD block	LMNA splice mod	ALDH1A1 inh	12-hLO inh
O=C1CCC2(CC1)NC(=O)N(c1ccccc1)N2	nt	nt	10%[46 µM]	4%	nt
COc1ccc(CC(NC(C)=O)C(=O)NC2CCN(c3nnnn3-c3ccccc3)CC2)cc1OC (configuration not stated)	nt	nt	10%[46 µM]	10µM*	nt
Cc1ccc(NC(=O)c2ccc([N+](=O)[O-])cc2)cc1S(=O)(=O)N(C)C	nt	nt	-12%[46 µM]	?	nt
CC1CCN(c2[nH]c(=S)c(C#N)c3c2CCCC3)CC1	?	11µM*	9%	10µM*	-12%
CCOC(=O)c1c(S(=O)(=O)NCC(=O)N(C)c2ccc(C)cc2)c(C)n(C)c1C	nt	nt	1%[46 µM]	nt	nt
COC(=O)C1=C(C)NC(=O)NC1c1ccc(-c2ccc(F)cc2)o1 (configuration not stated)	nt	nt	7%[46 µM]	-8%	nt
Cc1ccc(C(=O)c2cc([N+](=O)[O-])ccc2N2CCCCC2)cc1C	?	-13%	?	-1%	-5%
O=C(Cc1ccc2c(c1)CCCC2)Nc1ccc2ccccc2c1	?	?	?	22µM*	-1%
O=C(CSc1ncccn1)NN=C1CCCCCCC1	11	-1%	5%	4%	1%
O=C(NNC(=S)Nc1ccccc1)c1cccs1	12	-7%	8%	-11%	1%
COc1ccc(C2C(C(=O)c3ccccc3)N3c4ccccc4C=CC3C2[N+](=O)[O-])cc1 (configuration not stated)	nt	nt	nt	25µM*	nt
Cc1ccc(S(=O)(=O)Oc2ccc(N=Nc3ccc(-c4ccc(N=Nc5c(O)ccc6cc(S(=O)(=O)O)cc(S(=O)(=O)O)c56)c(C)c4)cc3C)cc2)cc1	nt	-22%	nt	?	?
O=C(Cn1c(-c2cccs2)cc2cc(Cl)ccc21)N1CCN(c2ccccc2)CC1	nt	nt	1%[46 µM]	nt	nt
C=CCc1ccccc1OC[C@H](O)CNC(C)C	nt	-6%	?	12%[20.9 µM]	4%[25.6 µM]
CS(=O)(=O)N(Cc1ccccc1)c1ccc(C(=O)Nc2cccnc2)cc1	-100*	-15%	-11%	15%	1%
C/C1=C2N=C(/C=C3N=C(/C(C)=C4\[N-]C(C)(C5N=C1C(C)(CCC(=O)NCC(C)OP(=O)([O-])O[C@H]1C(O)C(n6cnc7cc(C)c(C)cc76)O[C@@H]1CO)C5CC(N)=O)C(C)(CC(N)=O)C4CCC(N)=O)C(C)(CC(N)=O)C\3CCC(N)=O)C(C)(C)C/2CCC(N)=O.[CH2-]C1OC(n2cnc3c(N)ncnc32)C(O)C1O.[Co] (some centres not stated)	nt	-12%	?	-7%	-4%
O=C(COc1cccc2ccccc12)N/N=C/c1ccc(Sc2nc3ccccc3s2)o1	-11	28µM*	-26%	?	7%
COc1ccc(NC(=O)CN2CCN(CC(=O)Nc3ccccc3Cl)CC2)cc1	51	-1%	-1%	8.9µM*	-7%
Oc1ccc(CCc2n[nH]c(=S)n2-c2ccc(F)cc2)cc1	nt	nt	-9%[46 µM]	-12%	nt
CCOc1ccc(CCN2C(=O)C3C4C=CC(C4)C3C2=O)cc1OCC (configuration not stated)	?	-12%	-6%	3.5µM*	3%
CC1(C)NC(=O)N(CCCCOc2ccc3ccccc3c2Cl)C1=O	31	-28%	?	18µM*	7%
C=CCn1c(CC#N)nnc1N1CCOCC1	-103*	-4%	8%	8.9µM*	-5%
O=C(O)Cc1ccc(C(=O)c2ccccc2)s1	30	?	6%	-12%	-7%
Cc1onc(-c2ccccc2)c1C(=O)Nc1sc2c(c1C#N)CCC(C)C2 (configuration not stated)	12	-10%	4%	?	-6%
O=C(NCc1ccco1)c1cc(NS(=O)(=O)c2cccc([N+](=O)[O-])c2)ccc1O	nt	nt	?	11µM*	nt
SMILES	PNC inhibitor	HPGD block	LMNA splice mod	ALDH1A1 inh	12-hLO inh
CCCc1cc(=O)oc2cc(C)cc(O)c12	9	-15%	-21%	8.9µM*	-7%
CC1CC(C)CN(C(=O)COC(=O)CCc2nc3ccccc3c(=O)[nH]2)C1 (configuration not stated)	-4	-9%	-9%	3.5µM*	2%
Cc1ccc(C(NC(=O)N2CCOCC2)=C(Cl)Cl)cc1F	5	-15%	?	0.11µM*	3%
O=C1/C(=C/c2ccc(O)c([N+](=O)[O-])c2)SC(=S)N1Cc1ccccc1	nt	nt	nt	4µM*	nt
S=c1[nH]cc(-c2ccccc2)n1-c1cccc(Cl)c1	21	?	?	?	-11%
Nc1nc(-c2cccs2)c(NC(=O)c2ccccc2)s1	-26	-6%	3%	20µM*	-20%
CCOC(=O)c1ccccc1NS(=O)(=O)c1c(-c2ccc(C)cc2)csc1C(=O)OC	nt	nt	0%[46 µM]	nt	nt
CCc1ccc(/C=N/NC(=O)c2cc(-c3ccncc3)nc3ccccc23)s1	-110*	-26%	?	18%	3%
CC(C)c1ccc(OCC(=O)Nc2cccc(C(=O)Nc3ccccc3C(=O)O)c2)cc1	nt	nt	-13%[46 µM]	20µM*	nt
COC(=O)c1ccc2nc(Nc3nc4c(F)cc(F)cc4s3)sc2c1	-100*	?	?	?	-3%
COc1ccc(N=C2C(=O)N3c4c(cccc42)C(C)=CC3(C)C)cc1	2	-19%	-2%	2µM*	-1%
COc1ccc(C)cc1NC(=O)Cn1c(=O)cc(C)c2c(C)nn(C)c21	nt	nt	14%[46 µM]	nt	nt
Cc1ccc(CNC(=O)CSc2ccc(-c3ccco3)nn2)cc1	18	-24%	-6%	14µM*	0%
COc1ccc(N(CCCN2C(=O)c3cccc4cccc(c34)C2=O)C(=O)c2cccc(OC)c2)cc1	?	-11%	-1%	8.9µM*	2%
COc1ccc(OCC#CCN2CC(C)OC(C)C2)cc1 (configuration not stated)	nt	nt	0%[46 µM]	6.3µM*	nt
COc1cc([N+](=O)[O-])cc(/C=N/N(CCC#N)C(C)=O)c1O	nt	nt	?	10µM*	nt
O=C(Nc1ccccc1)C(=O)Nc1ccccn1	42	-1%	11%[0.0737 µM]	-4%	8%
S=C([S-])NCCNC(=S)[S-].[Zn+2]	nt	10µM*	nt	11µM*	-21%
Cc1cccc(S(=O)(=O)c2cn(C)c3cc(N4CCCCCC4)c(F)cc3c2=O)c1	nt	nt	-25%[46 µM]	nt	nt
COc1ccccc1CNC(=O)C(C)c1ccc([N+](=O)[O-])cc1 (configuration not stated)	nt	nt	10%[46 µM]	5%	nt
O=S(=O)(NCCOc1ccc(F)cc1)c1ccc2c(c1)OCCO2	-4	-2%	?	?	-2%
COc1ccc(OC)c(NC(=O)C2COc3ccccc3O2)c1 (configuration not stated)	40	-14%	1%	?	2%

Screening results as filed in PubChem BioAssay.
